According to PMC10726135, “HNF4α isoforms regulate the circadian balance between carbohydrate and lipid metabolism in the liver”:
Over roughly 18,000 sequences, “log2 normalized intensity” has its median near 0.36; the highest 2% begin near 7.3. This excerpt belongs to a sample that is enriched for the highest values.

target: T1, HNF4alpha8 (COS-7 nuclear extract) (Homo sapiens, UniProt P41235-5 1-452); assay: protein-binding microarray; COS-7 nuclear extract on double-stranded Agilent 4x180k PBM; binding buffer, salt, pH and temperature not given in the material; high values mean tight binding; conditions: chain copies: 2; label: 3' end of strand 1 on the slide; dsDNA, one strand shown
T1 sequence: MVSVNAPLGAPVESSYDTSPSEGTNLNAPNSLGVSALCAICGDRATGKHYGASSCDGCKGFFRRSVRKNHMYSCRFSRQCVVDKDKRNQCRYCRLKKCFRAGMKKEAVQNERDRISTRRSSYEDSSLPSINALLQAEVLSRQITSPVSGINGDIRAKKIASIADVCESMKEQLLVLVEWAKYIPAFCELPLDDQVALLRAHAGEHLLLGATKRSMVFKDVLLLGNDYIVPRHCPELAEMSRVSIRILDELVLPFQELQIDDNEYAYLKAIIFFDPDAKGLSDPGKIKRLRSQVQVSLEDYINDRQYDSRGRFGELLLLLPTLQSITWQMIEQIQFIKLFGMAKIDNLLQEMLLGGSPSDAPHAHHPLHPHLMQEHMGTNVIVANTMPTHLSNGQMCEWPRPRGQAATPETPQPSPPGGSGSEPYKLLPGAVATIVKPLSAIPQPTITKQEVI
Outline: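 Double-stranded oligonucleotides of ~60 nt, representing ~44,000 test sequences in quadruplicate, made up a custom Agilent SurePrint G3 4x180k array. Nuclear extracts from COS-7 cells transiently transfected by CaPO4 with a human HNF4α isoform expression vector were applied, and bound HNF4α was imaged at 2-µm resolution on an Agilent G2565CA scanner. Binding signal refers to the background-corrected, normalized gProcessedSignal output of Agilent software.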

Sequence | binding signal
ATCTCCCAGTTCTTTTGACCTTTGCCTCATGCCTAGGGAGATTAGAGTATCGGTCGA | 8.61 log2 normalized intensity
CATGGACTTTGAACCAAGATATGCTAACATGCCTAGGGAGATTAGAGTATCGGTCGA | 5.27 log2 normalized intensity
TATGCTCTCTCTCCACCTGGAGGGACTTTGGCCTAGGGAGATTAGAGTATCGGTCGA | 3.06 log2 normalized intensity
TTCCTTATCTGGAATTCCTCCTCCTGTTTGGCCTAGGGAGATTAGAGTATCGGTCGA | 0.85 log2 normalized intensity
CTGCTTTTATGACCTTTGACTGCAGAAGATGCCTAGGGAGATTAGAGTATCGGTCGA | 6.33 log2 normalized intensity
CCTTTGAGATAGCTATGATTATCCTTATCTGCCTAGGGAGATTAGAGTATCGGTCGA | -0.293 log2 normalized intensity
CCTTGCTATGGAGTGGACTTTGGCTTATGCGCCTAGGGAGATTAGAGTATCGGTCGA | 7.08 log2 normalized intensity
TTTGAAAGAAAGAGACCTTTACCCTGACCTGCCTAGGGAGATTAGAGTATCGGTCGA | 4.47 log2 normalized intensity
AGTGGTTTAAAAACTTATCTTGTGACCTTTGCCTAGGGAGATTAGAGTATCGGTCGA | 7.47 log2 normalized intensity
CTCCCCTCCTCCAGATGGGCTCATGTAACAGCCTAGGGAGATTAGAGTATCGGTCGA | 2.65 log2 normalized intensity
TCCTGCCTTGGAGAAGTGAACTTTGCCCTCGCCTAGGGAGATTAGAGTATCGGTCGA | 10.7 log2 normalized intensity
TTTGGACCTGGCCTGCGGGGTCAGGCCGTGGCCTAGGGAGATTAGAGTATCGGTCGA | 2.71 log2 normalized intensity
CCCAGTATGAGCGGCGCTGACCCCGGGAGCGCCTAGGGAGATTAGAGTATCGGTCGA | 3.67 log2 normalized intensity
GTTCAATGCTTCAGTGAGCCTTGACCTTCAGCCTAGGGAGATTAGAGTATCGGTCGA | 4.83 log2 normalized intensity
TGCCCTTTGGCCCCCAGAGCCCCGTGTCTCGCCTAGGGAGATTAGAGTATCGGTCGA | 5.63 log2 normalized intensity
ATTCCCCGACTCCTGGGTGTGAGATAAGGCGCCTAGGGAGATTAGAGTATCGGTCGA | 0.0557 log2 normalized intensity
TGTCCCTCCTGACCTTTGGACTTGATAGAGGCCTAGGGAGATTAGAGTATCGGTCGA | 9.7 log2 normalized intensity
GATAGATATGTTGAAGTGACTAAATGAGAAGCCTAGGGAGATTAGAGTATCGGTCGA | -0.611 log2 normalized intensity
AAAGCCTAGGCTCCAGGGCACTGCCCTTTGGCCTAGGGAGATTAGAGTATCGGTCGA | 3.51 log2 normalized intensity
AGAATGGAGAAAACAACATTCCTTGTGTTTGCCTAGGGAGATTAGAGTATCGGTCGA | 0.48 log2 normalized intensity
GTGGTCCTAAAATTGACCTTTGATCACTCAGCCTAGGGAGATTAGAGTATCGGTCGA | 10.2 log2 normalized intensity
TGGACAACTGTACTTTGGACTGGGGACCTGGCCTAGGGAGATTAGAGTATCGGTCGA | 6.02 log2 normalized intensity
ACCTTTGCCTTCTTGACATCTCTCTCTGCAGCCTAGGGAGATTAGAGTATCGGTCGA | -0.0607 log2 normalized intensity

Sequence | binding signal
TATCTTGTGACCTTTGACTCATTATCCCCCGCCTAGGGAGATTAGAGTATCGGTCGA | 7.09 log2 normalized intensity
ACCCCTGAATAGGTCTTGGAATGTGACGGCGCCTAGGGAGATTAGAGTATCGGTCGA | 1.5 log2 normalized intensity
AACTTTGTTTGAGTTCCAAAGTCCATGTTCGCCTAGGGAGATTAGAGTATCGGTCGA | 7.61 log2 normalized intensity
ATGTGTTTGCATGACTCATAAAGAACAGTTGCCTAGGGAGATTAGAGTATCGGTCGA | 0.739 log2 normalized intensity
TTAGGGAGGGGCCAGGACAAAGGTCCTGTGGCCTAGGGAGATTAGAGTATCGGTCGA | 2.51 log2 normalized intensity
CCCTGAGTAGTTCTTCTGGTTAGTTTTTCAGCCTAGGGAGATTAGAGTATCGGTCGA | 1.66 log2 normalized intensity
TTCTGATCTTTGACCTCTCCAGGGTCCTTGGCCTAGGGAGATTAGAGTATCGGTCGA | 5.35 log2 normalized intensity
CATCTTTGAGCTGGATGACCTTTGTCCTGGGCCTAGGGAGATTAGAGTATCGGTCGA | 9.19 log2 normalized intensity
TCCACAGTCAAGGCCAAAGGTTAAAAATAAGCCTAGGGAGATTAGAGTATCGGTCGA | 4.8 log2 normalized intensity
CAGTGAGGATGTGTGCTCGAGGTGGACTTTGCCTAGGGAGATTAGAGTATCGGTCGA | 7.48 log2 normalized intensity
AAAGGGACTCATCTCCAAACGAGACTTTGGGCCTAGGGAGATTAGAGTATCGGTCGA | 2.23 log2 normalized intensity
AGATAGCATTCCAAGAGAGCAAAGTGCTTTGCCTAGGGAGATTAGAGTATCGGTCGA | 1.21 log2 normalized intensity
AGTCTTGAGTCCCAAAGTCCAAAGGCAGTCGCCTAGGGAGATTAGAGTATCGGTCGA | 3.61 log2 normalized intensity
TGGGAGCAAAGGTCAAGAGTTTTAAAGTATGCCTAGGGAGATTAGAGTATCGGTCGA | 5.47 log2 normalized intensity
CCTATGGTATGTATGGAATGTCACTTTCTGGCCTAGGGAGATTAGAGTATCGGTCGA | 1.79 log2 normalized intensity
GCAAAGTTCAACCCTGAATGTGTGCTGGCCGCCTAGGGAGATTAGAGTATCGGTCGA | 1.12 log2 normalized intensity
TCAGGCACAGCTCGACCTTTGACCTTCGGCGCCTAGGGAGATTAGAGTATCGGTCGA | 10.9 log2 normalized intensity
CTTCCCAGCTGCTGGTCAAAGGGCATTACTGCCTAGGGAGATTAGAGTATCGGTCGA | 5.83 log2 normalized intensity
ACCTTTGCCCTTGACTTTTTGTGGGGGCAGGCCTAGGGAGATTAGAGTATCGGTCGA | 3.39 log2 normalized intensity
ACTGTAACCTTTGCCCCCCTGGGCTCAAGCGCCTAGGGAGATTAGAGTATCGGTCGA | 6.27 log2 normalized intensity
GCAAATGTGTCTTTTTTAGTCAGCATAGTTGCCTAGGGAGATTAGAGTATCGGTCGA | 1.34 log2 normalized intensity
AATTCATCTCTAAGCTACTGAAAATGACCTGCCTAGGGAGATTAGAGTATCGGTCGA | 3.88 log2 normalized intensity
GACCTTTGAACACCACAAGTTTGAACTGCAGCCTAGGGAGATTAGAGTATCGGTCGA | 5.65 log2 normalized intensity
